Source: PubChem (National Center for Advancing Translational Sciences (NCATS))
This is one part of a sample in which hits are shown more often than they occur.
HT1080NT lethal: kills 2HG-producing HT-1080-NT fibrosarcoma cells. Potency, µM (doses to about 46.1 µM), for the others: at the highest dose activity, negative = less viability, usual class: cytotoxic. actives 1.6% (n = 360,000). HT-1080-NT fibrosarcoma viability, CellTiter-Glo ATP luminescence, 48 h;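 further: NT is the 2HG producing partner of a matched IDH1 knockdown line; potency means the concentration at half of the fitted maximal effect; 0% = DMSO-treated cells and -100% = media-only wells without cells; nearly all actives have a fitted effect of over 55% in size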
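Read-out is CellTiter-Glo luminescence after 10 minutes at room temperature, following 48 hours' compound treatment of HT-1080-NT cells (750 cells/well, RPMI, 5% FBS, 37 degrees C).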
ALOX12 inh: ALOX12 (human) lipoxygenase inhibition; P18054; purified 12hLO, xylenol orange hydroperoxide absorbance; Potency, µM (highest dose often 108 µM), for the others: at the highest dose activity change, negative = inhibition, actives largely listed as inhibitors; actives 1.1% (n = 580,000); further: potency means the concentration at half of the fitted maximal effect
Target sequence (P18054 whole entry, looked up): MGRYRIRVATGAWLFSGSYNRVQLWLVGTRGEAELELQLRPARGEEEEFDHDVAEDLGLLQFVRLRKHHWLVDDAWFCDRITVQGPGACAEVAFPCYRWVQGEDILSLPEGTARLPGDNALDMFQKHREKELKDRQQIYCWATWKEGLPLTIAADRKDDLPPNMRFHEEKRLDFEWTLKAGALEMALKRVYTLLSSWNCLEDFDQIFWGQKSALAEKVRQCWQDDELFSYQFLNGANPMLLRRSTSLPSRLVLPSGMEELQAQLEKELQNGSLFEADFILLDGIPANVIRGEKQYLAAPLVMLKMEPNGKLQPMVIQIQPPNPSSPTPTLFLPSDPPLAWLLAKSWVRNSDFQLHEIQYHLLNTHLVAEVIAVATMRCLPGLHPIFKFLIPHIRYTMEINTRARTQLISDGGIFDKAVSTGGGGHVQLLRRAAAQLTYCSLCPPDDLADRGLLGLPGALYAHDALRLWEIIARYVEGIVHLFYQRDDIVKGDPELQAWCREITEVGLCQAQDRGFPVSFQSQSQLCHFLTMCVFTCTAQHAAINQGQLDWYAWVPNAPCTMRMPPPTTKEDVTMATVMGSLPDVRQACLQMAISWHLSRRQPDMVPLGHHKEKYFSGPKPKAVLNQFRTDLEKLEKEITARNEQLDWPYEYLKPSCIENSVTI
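Hydroperoxide product was detected by ferrous iron/xylenol orange as the 573 to 405 nm absorbance ratio. Arachidonic acid at 40 uM (final) was turned over for 30 min at room temperature by 150 nM human 12hLO, pH 7.0 Hepes buffer, after 15 min compound preincubation.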
HT1080 IDH1KD tx: HT-1080 IDH1 knockdown cell toxicity (counter line); HT-1080 IDH1 knockdown viability, ATP luminescence, 48 h; Potency, µM (top dose mostly 46.1 µM), for the others: at the top dose activity, negative = toxicity, actives largely listed as cytotoxic; actives 2% (n = 360,000);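 further: potency means the concentration at half of the fitted maximal effect; 0% = DMSO wells and -100% = cell-free medium wells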
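Knockdown cells (IDH1KD HT-1080) received compounds 2 h after plating at 750 cells/well and were kept 48 h at 37 °C in 5% FBS RPMI. A CellTiter-Glo luminescence read gave % activity for curve fitting.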
TDP1 cell CPT: DT40-hTDP1 cell growth loss with CPT; chicken DT40 Tdp1-/-;hTDP1 cells + 20 nM CPT, ATP luminescence, 48 h; Potency, µM (highest dose often 46.2 µM), inactives show at the highest dose activity change, negative = growth inhibition, hits mostly inhibitors; actives 12% (n = 420,000); further: potency means the concentration at half of the fitted maximal effect; nearly all actives have a fitted effect of over 55% in size
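Chicken DT40 Tdp1-/- cells complemented with human TDP1, 400 cells/well, exposed to compounds plus 20 nM camptothecin for at least 48 h at 37 C; viability read as ATP content by CellTiter-Glo luminescence.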
IL1B secr inh: inflammasome signaling inhibition, IL-1 beta readout; THP-1 LPS/ATP IL-1B secretion, AlphaLISA, 16 h; stronger effect = lower value; activity change, % at 57.5 µM; actives 4.7% (n = 360,000); AID 743279; in the data active means activity change below about -50%; inconclusive means mostly about -30% to -49%
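THP-1 cells pretreated 1 hr with compounds (up to 57.5 uM final), then stimulated with LPS (250 ng/mL final) plus ATP (1.25 mM final); secreted IL-1B measured by AlphaLISA after 16 hr, decreased signal indicating inhibition.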
DT40 TDP1 no CPT: qHTS for Inhibitors of human tyrosyl-DNA phosphodiesterase 1 (TDP1): qHTS in cells in absence of CPT; DT40 Tdp1-/- hTDP1 cells, no CPT, ATP luminescence, 48 h; Potency, µM (highest dose often 46.2 µM), for inactives: at the highest dose activity change, negative = growth inhibition, actives largely listed as inhibitors; actives 15% (n = 420,000); AID 686978, 2013; further: potency means the concentration at half of the fitted maximal effect; nearly all actives have a fitted effect of over 55% in size
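Seeded 400 DT40-hTDP1 cells/well (vehicle DMSO, no 20 nM CPT); pinned compounds; ≥48 hr at 37 °C; CellTiter-Glo luminescence as viability measure.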
The depositor's hits bear a star; [ ] = remark or other dose. Unless noted, the call rests on the fitted dose curve; in most records, active means well fitted curve in the direction sought with a large enough effect; inconclusive means small, poorly fitted or top-dose-only effect, or another doubt; inactive means no such curve, though single readings can be large; an effect the other way counts as inactive or inconclusive. Unless noted, on the % scale 0 is the no-effect control and ±100 the full control effect.

Cc1ccc(C2C3=C(CC(C)(C)CC3=O)N=C3c4ccccc4C(=O)C32)cc1 (centres undefined) was read as HT1080NT lethal -26.0%, ALOX12 inh inconclusive, HT1080 IDH1KD tx inconclusive, TDP1 cell CPT inconclusive, IL1B secr inh -53.0* and DT40 TDP1 no CPT 18.4µM*.
COc1ccc(-c2nc(C(C)C)nc3c2CCN(C(=O)c2ccc(C(F)(F)F)cc2)CC3)cc1 was read as ALOX12 inh 4.9%.
For Cc1cccc(Nc2nnc(SCC3CCCCO3)s2)c1 (centres undefined) the results were HT1080NT lethal -3.3%, ALOX12 inh 0.2%, HT1080 IDH1KD tx -15.8%, TDP1 cell CPT 23.1µM*, IL1B secr inh -4.9 and DT40 TDP1 no CPT inconclusive.
For Cn1nc(-c2ccc(Cl)cc2)c2cc(C(=O)NCCCN3CCCC3)sc21 the results were HT1080NT lethal inconclusive, ALOX12 inh -9.8%, HT1080 IDH1KD tx inconclusive, TDP1 cell CPT inconclusive, IL1B secr inh -88.7* and DT40 TDP1 no CPT 23.1µM*.
For COc1ccc(C2/C=C\CN(C(=O)C3CCCC3)[C@H](Cc3ccccc3)C(=O)N2Cc2ccc(F)cc2)cc1 (some centres undefined) the results were HT1080NT lethal -17.0%, ALOX12 inh -17.2%, HT1080 IDH1KD tx -22.0%, TDP1 cell CPT 23.1µM*, IL1B secr inh -22.1 and DT40 TDP1 no CPT inconclusive.
For COc1ccc(C(=O)Nc2ccc3oc(C)nc3c2)c(OC)c1 the results were ALOX12 inh -14.3%.
Screening Cc1cc(Cl)ccc1NC(=O)C1CN(S(C)(=O)=O)CC12CCCCC2 (centres undefined) returned ALOX12 inh 1.4%.
For Cc1ccc(CS(=O)Cc2ccc(C(=O)NCc3ccccc3Cl)o2)cc1 (centres undefined) the results were HT1080NT lethal -8.1%, ALOX12 inh inconclusive, HT1080 IDH1KD tx -2.5%, TDP1 cell CPT inconclusive, IL1B secr inh -24.3 and DT40 TDP1 no CPT inconclusive.
For CCOC(=O)CSc1nc2ccccc2c(=O)[nH]1 the results were HT1080NT lethal -1.2%, ALOX12 inh -8.4%, HT1080 IDH1KD tx -1.8%, TDP1 cell CPT -28.5%, IL1B secr inh -19.4 and DT40 TDP1 no CPT -9.8%.
`COc1cccc(-c2nnc(-c3ccco3)o2)c1` gave HT1080NT lethal 25.7%, ALOX12 inh 8.6%, HT1080 IDH1KD tx 4.9%, TDP1 cell CPT inconclusive, IL1B secr inh 4.9 and DT40 TDP1 no CPT 29.1µM*.
For N=c1ccn(Cc2c(Cl)cccc2Cl)cc1 the results were HT1080NT lethal inconclusive, ALOX12 inh 0.0%, HT1080 IDH1KD tx inconclusive, TDP1 cell CPT 1.3µM*, IL1B secr inh -12.9 and DT40 TDP1 no CPT 0.651µM*.
For CSCCC(NC=O)C(=O)NC(C)C(=O)O (centres undefined) the results were HT1080NT lethal -0.9%, ALOX12 inh 8.3%, HT1080 IDH1KD tx 6.6%, TDP1 cell CPT 2.91µM*, IL1B secr inh -22.4 and DT40 TDP1 no CPT 0.651µM*.
CCCn1c(=O)[nH]c(=O)c2c1nc(-c1ccc(F)cc1)n2CCOC was read as ALOX12 inh 15.8%.
For S=C1NC2=C(CCC/C2=C\c2ccccc2)C(c2ccccc2)N1 (centres undefined) the results were HT1080NT lethal 4.5%, ALOX12 inh inconclusive, HT1080 IDH1KD tx 2.9%, TDP1 cell CPT inconclusive, IL1B secr inh -1.4 and DT40 TDP1 no CPT 14.6µM*.
`Cc1cccc(CSc2nnc(-c3cccs3)n2Cc2ccco2)c1` gave HT1080NT lethal -0.3%, ALOX12 inh 0.0%, HT1080 IDH1KD tx inconclusive, TDP1 cell CPT inconclusive, IL1B secr inh -6.1 and DT40 TDP1 no CPT inconclusive.
COc1cc(/C=C(\C#N)C(=O)N2CCCCC2)ccc1O was read as HT1080NT lethal 3.5%, ALOX12 inh 2.7%, HT1080 IDH1KD tx 2.3%, TDP1 cell CPT -13.5%, IL1B secr inh 0.2 and DT40 TDP1 no CPT 11.3%.
`COc1ccc(-c2cccc(NS(=O)(=O)c3cc(C)c(Cl)cc3C)c2)nn1` gave ALOX12 inh -18.2%, TDP1 cell CPT 13µM* and DT40 TDP1 no CPT 23.1µM*.
`Cn1c(=O)c2c(nc(CN3CCc4ccccc4C3)n2Cc2ccc(Cl)cc2)n(C)c1=O` gave HT1080NT lethal -1.3%, ALOX12 inh -18.8%, HT1080 IDH1KD tx 4.7%, TDP1 cell CPT -18.3%, IL1B secr inh 10.0 and DT40 TDP1 no CPT -3.7%.
COc1ccc(CCNC(=O)c2cc(Sc3cccc(Cl)c3)nc3ccccc23)cc1OC was read as ALOX12 inh 0.0%, TDP1 cell CPT 8.2µM* and DT40 TDP1 no CPT 7.31µM*.
`Cc1ccccc1-n1c(SCc2cccc(F)c2)nc2[nH]ncc2c1=O` gave HT1080NT lethal inconclusive, ALOX12 inh -20.1%, HT1080 IDH1KD tx inconclusive, TDP1 cell CPT inconclusive, IL1B secr inh -74.1* and DT40 TDP1 no CPT inconclusive.
For CCCn1c(CCC(=O)Nc2cc(C(=O)OC)cc(C(=O)OC)c2)nc2cccnc21 the results were ALOX12 inh -12.3%, TDP1 cell CPT 29.1µM* and DT40 TDP1 no CPT inconclusive.
CCC(=O)Nc1ccc(S(=O)(=O)NCCn2nc(-c3ccccc3)ccc2=O)cc1 was read as ALOX12 inh 40.3%.
Screening O=C(c1ccc(Oc2ccc([N+](=O)[O-])cc2Cl)cc1)N1CCCC1 returned HT1080NT lethal 19.7%, ALOX12 inh -6.5%, HT1080 IDH1KD tx -9.7%, TDP1 cell CPT inconclusive, IL1B secr inh 0.0 and DT40 TDP1 no CPT inconclusive.
`O=C(Nc1nc2c(s1)CCCC2)c1cc(-c2ccccc2)nc2ccccc12` gave HT1080NT lethal 8.9%, ALOX12 inh -13.0%, HT1080 IDH1KD tx -0.5%, TDP1 cell CPT inconclusive, IL1B secr inh -6.8 and DT40 TDP1 no CPT inconclusive.
